FLuc inh-1: inhibitors of firefly (Photinus pyralis) luciferase. 2.5% of 76,000 active. Potency, µM (titrated, usually from 115 µM), hits mostly inhibitors. purified P. pyralis luciferase, luminescence, biochemical. P08659; also: % is scaled to controls: 0 for no effect and ±100 for the full control effect; nearly all actives have a fitted effect of over 65% in size
Target sequence (P08659 whole entry, looked up): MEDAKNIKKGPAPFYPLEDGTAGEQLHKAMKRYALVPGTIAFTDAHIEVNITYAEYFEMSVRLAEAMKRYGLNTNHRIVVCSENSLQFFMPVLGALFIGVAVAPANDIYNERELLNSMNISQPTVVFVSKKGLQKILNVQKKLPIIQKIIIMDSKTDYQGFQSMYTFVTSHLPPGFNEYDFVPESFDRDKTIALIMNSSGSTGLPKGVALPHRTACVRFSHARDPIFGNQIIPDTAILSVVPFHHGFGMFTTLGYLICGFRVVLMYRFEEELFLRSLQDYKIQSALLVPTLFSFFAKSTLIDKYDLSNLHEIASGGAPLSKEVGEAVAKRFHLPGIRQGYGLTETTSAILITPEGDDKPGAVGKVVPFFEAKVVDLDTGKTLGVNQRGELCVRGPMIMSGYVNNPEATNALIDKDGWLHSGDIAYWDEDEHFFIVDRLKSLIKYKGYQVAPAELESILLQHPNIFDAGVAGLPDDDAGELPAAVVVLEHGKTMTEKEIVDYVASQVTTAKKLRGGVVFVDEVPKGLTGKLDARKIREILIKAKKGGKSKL
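FLuc 10nM, D-luciferin 10uM, ATP 10uM, Mg acetate 10mM, Tris acetate pH 7.5, Tween/BSA; cpd qHTS; enzyme added last; CCD luminescence.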
NIH3T3 tox: cytotoxic compounds in NIH 3T3 cells; NIH 3T3 viability, CellTiter-Glo ATP luminescence, 48-72 h; Potency, µM (series often up to 96.7 µM), inactives show at the top dose activity change, negative = cytotoxicity, most hits filed as inhibitors; 4.3% of 94,000 active; AID 1345082; also: % is scaled to controls: 0 for no effect and ±100 for the full control effect; nearly all actives have a fitted effect of over 55% in size
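Cells were seeded at 400 per well, treated with pin-transferred compound, and kept 48 or 72 hr at 37 °C before CellTiter-Glo addition and luminescence imaging of cellular ATP.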
HEK cytotox: kills HEK 293 cells; HEK 293 viability, ATP luminescence (CellTiter-Glo), 48-72 h; Potency, µM (highest dose often 115 µM), inactives show top-dose activity change, negative = cytotoxicity, actives largely listed as inhibitors; 6.6% of 94,000 active; also: % is scaled to controls: 0 for no effect and ±100 for the full control effect; nearly all actives have a fitted effect of over 60% in size
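250 HEK 293 cells/well; compound by pintool; incubated 48 or 72 hr at 37 degree Celsius; CellTiter-Glo added, 10 min RT, luminescence imaged.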
NPR1 antag: blocks ANP-stimulated signaling of human Npr1 receptor | P16066 | HEK293 hNpr1 GloSensor cGMP, ANP-stimulated luminescence | Potency, µM (series often up to 46.3 µM), without a hit: top-dose activity change, negative = inhibition, most hits filed as inhibitors | 1.6% of 76,000 active | AID 1347048; calls by dose curve; also: % is scaled to controls: 0 for no effect and ±100 for the full control effect; nearly all actives have a fitted effect of over 60% in size
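HEK293 cells stably expressing human Npr1 and cGMP GloSensor pGS-40F, loaded 2 h with 2% GloSensor reagent, given compound 30 min at room temperature. Luminescence read before and 20 min after 0.1 nM hNppA.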
FLuc SDR -ATP: firefly luciferase binding stabilization, ATP absent; shares compounds with FLuc inh-1; Purified FLuc-C-HiBiT, Nano-Glo HiBiT luminescence, no ATP; Potency, µM (highest dose often 32.7 µM), for inactives: at the highest dose activation (signal gain), usual class: activators; 7.8% of 1,300 active; AID 1963318; also: nearly all actives have a fitted effect of over 55% in size
FLuc SDR ATP: stabilizes firefly luciferase with ATP present; Potency, µM (top dose mostly 32.7 µM), for inactives: top-dose activation (gain of signal), usual class: activators; shares compounds with FLuc inh-1; 8.7% of 1,300 active; AID 1963319; purified FLuc-C-HiBiT + ATP, HiBiT complementation luminescence;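 also: signal reports ligand binding via conformational change of the enzyme rather than luciferase catalysis; % of control where 0% means no effect; nearly all actives have a fitted effect of over 55% in size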
FLuc inh-2: inhibitors of firefly luciferase enzymatic activity. shares compounds with FLuc inh-1. purified FLuc-C-HiBiT enzyme, luciferin luminescence. Potency, µM (titrated, usually from 32.7 µM), inactives show at the top dose activity change, negative = inhibition, hits mostly inhibitors. 42% of 1,300 active; also: % is scaled to controls: 0 for no effect and ±100 for the full control effect; nearly all actives have a fitted effect of over 70% in size
An asterisk follows results filed as active; i = inactive; ? = inconclusive; . = not tested or not shown; [ ] = another dose, or the depositor's remark. Shown are actives, neighbours in structure and some others; about 11% of the full set was active somewhere. Unless noted, calls follow the shape of the dose curve; as a rule, active = well fitted curve in the direction sought with a large enough effect; inconclusive = small, poorly fitted or top-dose-only effect, or another doubt; inactive = no such curve, though single readings can be large; an effect the other way counts as inactive or inconclusive. Potency is read from the fitted curve at half-maximal effect.

SMILES | FLuc inh-1 | NIH3T3 tox | HEK cytotox | NPR1 antag | FLuc SDR -ATP | FLuc SDR ATP | FLuc inh-2
CCc1ccc(-c2nc(CSCC(=O)NCc3ccc(C)cc3)c(C)o2)cc1 | . | . | . | . | 19% | 12% | ?
Cc1ccc(CN2CCc3nc(C(=O)Nc4ccccc4)oc3CC2)cc1 | 5µM* | ? | ? | 22µM* | 14%[49.3 µM] | 14%[49.3 µM] | ?
COc1cccc(CN(C)C(C)c2cccs2)c1 (centres undefined) | i | -10%[138 µM] | -27%[172 µM] | 0%[70.6 µM] | . | . | .
O=C1CCCCC(CNC(=O)c2cn[nH]c2-c2ccc(F)cc2)N1 (centres undefined) | . | -9% | -3% | . | . | . | .
CCc1ccc(C(=O)N2CCC(Oc3ncccc3C(=O)N3CCCCC3)C2)cc1 (centres undefined) | i | -39% | -8% | 2% | . | . | .
CC(C)NC(=O)CN1CCN(Cc2cc(=O)c3cccc(Cl)c3[nH]2)CC1 | i | -35% | -17% | -10% | . | . | .
Cc1ccccc1CCNC(=O)c1ccc2c(c1)nc1n2CCCCC1 | . | . | . | . | 2.8µM* | ? | 0.88µM*
CS(=O)(=O)Nc1ccc(-c2nc3ccccc3s2)cc1 | . | . | . | . | ? | ? | 2.2µM*
Oc1cc(-c2nc3ccccc3s2)cc2c1OCCN(Cc1cccn1-c1nccs1)C2 | . | . | . | . | 16% | 9% | -5%
Cc1ccc(-n2nc(C)c([C@@H]3C=C[C@@H](NC(=O)COCC(=O)O)C3)c2C)cc1Cl | 35µM* | -23%[174 µM] | -20%[172 µM] | 0%[70.6 µM] | 10%[49.3 µM] | 9%[49.3 µM] | -1%[49.3 µM]
Cc1ccccc1-c1ccc(COc2ccc3c(cnn3CCC(=O)O)c2)cc1 | ? | ? | ? | -16%[70.6 µM] | 20%[49.3 µM] | 13%[49.3 µM] | 16µM*
O=C(c1ccc(N2CC3CC(C2)[C@H]2CCCC(=O)N2C3)nc1)N1CCN(c2cccc(Cl)c2)CC1 (some centres undefined) | i | ? | ? | 1% | . | . | .
Cc1ccc(-n2nc(C)c([C@@H]3C=C[C@@H](NC(=O)NCc4ccccc4)C3)c2C)cc1Cl | 7.9µM* | ? | -23%[172 µM] | ? | 19%[49.3 µM] | ? | ?
CCN(c1ncnc2c1cnn2-c1cccc(Cl)c1)C1CCCCC1 | . | . | . | . | 27% | ? | 5.6µM*
Cc1ccc(-c2nc3ccccc3s2)cc1NC(=O)c1ccc(-c2cccc(Cl)c2)o1 | . | . | . | . | 15% | 11% | -15%
CC1(C)[C@H](Cc2cc(COc3ccccc3)on2)C[C@@H]1NC1CCOCC1 | i | ? | ? | 4%[70.6 µM] | . | . | .
Cc1nn(C(=O)CCC(=O)N2CCC(Cc3nc(C4CCOCC4)no3)CC2)c2ccccc12 | i | -20% | ? | -22% | . | . | .
O=C(Nc1cccc(-c2ccc(N3CCOCC3)nn2)c1)Nc1ccccc1F | 1.6µM* | ? | 18µM* | ? | ? | ? | 2.8µM*
COc1ccc(C(=O)Nc2cc(-c3nc4ccccc4s3)ccc2OC)cc1 | . | . | . | . | 13% | 10% | ?
CCOC(=O)C1CCN(C(=O)c2ccc3nc(-c4ccncc4)oc3c2)CC1 | . | -27% | -27% | . | . | . | .
COc1ccc(-c2cn3nc(SCC(=O)Nc4ccccc4F)ccc3n2)cc1 | . | . | . | . | ? | 17% | ?
Cc1noc(C)c1CC(=O)N1C[C@@H](Oc2ccccc2)C[C@@H]1C(=O)N1CCOCC1 | i | -12% | -3% | 8% | . | . | .
COCC(=O)N[C@H]1C[C@H]2C(=O)NC[C@@H](CCC(=O)NCc3cccnc3)N2C1 | i | -6%[174 µM] | -21%[172 µM] | 2%[70.6 µM] | . | . | .
COC(=O)[C@@H]1C[C@H](NC(=O)c2ccc(Oc3ccccc3)cc2)CN1C | 14µM* | -22% | -26% | -1% | 16% | 12% | ?
COc1ccc(-c2noc([C@@H]3C[C@H](NCc4ccccn4)CN3C)n2)cc1 | 13µM* | ? | 100µM* | ? | 18%[49.3 µM] | 15%[49.3 µM] | ?
CN1CC(=O)N(C2CCC2)Cc2c1ncnc2N1CCCCC1 | . | -13% | -4% | . | . | . | .
CC(C)n1c(C2CCN(C(=O)c3ccoc3)CC2)nn(C)c1=O | . | 0% | i | . | . | . | .
COCc1ncc(C)n1CCNC(=O)c1cnccn1 | . | -11% | -4% | . | . | . | .
Oc1ccc(-c2nc3ccccn3c2Nc2ccc3c(c2)OCCO3)cc1 | . | . | . | . | 21% | 17% | ?

Screening data as filed in PubChem BioAssay.
